# Measurements: article PMC7862700, “An all-to-all approach to the identification of sequence-specific readers for epigenetic DNA modifications on cytosine”
# What was measured:
# Assay in all cases: DAPPL (digital affinity profiling via proximity ligation, sequencing); 10 mM Tris-HCl pH 7.5, 50 mM NaCl, 1 mM DTT, 4% glycerol, room temperature, 30 min; GST-TFs on glutathione beads, 16-mer random dsDNA library, 0.1% formaldehyde crosslink after washing; high values mean tight binding
# FEV = molecular target: T1, FEV (Homo sapiens, UniProt Q99581 1-238); conditions: protein: recombinant; tags: N-terminal GST; dsDNA, one strand shown
# T1 sequence: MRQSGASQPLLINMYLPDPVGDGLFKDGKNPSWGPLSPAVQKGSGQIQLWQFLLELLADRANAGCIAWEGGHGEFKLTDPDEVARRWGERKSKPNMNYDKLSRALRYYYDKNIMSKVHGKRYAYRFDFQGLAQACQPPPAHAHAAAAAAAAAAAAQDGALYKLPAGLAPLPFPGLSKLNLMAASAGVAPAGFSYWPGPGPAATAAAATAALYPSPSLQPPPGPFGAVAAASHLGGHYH
# Method in brief: (§1)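 Binding signal is given per hexamer as its read frequency for a factor divided by its frequency in the tag-only sample. GST-fused human transcription factors were expressed in yeast, captured on glutathione beads, barcoded with DNA and pooled with that sample, then incubated with 200 nmole of a 16-mer random double-stranded DNA library in Tris/NaCl/DTT/glycerol buffer for 30 min at room temperature. The pools were then washed, crosslinked, proximity-ligated, amplified by PCR and sequenced on an Illumina NextSeq500.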
# ETV5 = ETV5 (Homo sapiens, UniProt P41161 1-510); conditions: protein: recombinant; tags: N-terminal GST; dsDNA, one strand shown
# Method in brief: as §1
# HSF1 = HSF1 (Homo sapiens, UniProt Q00613 1-529); conditions: protein: recombinant; tags: N-terminal GST; chain copies: 3; dsDNA, one strand shown
# Method in brief: as §1
# SPIC = molecular target: T2, SPIC (Homo sapiens, UniProt Q8N5J4 1-248); conditions: protein: recombinant; tags: N-terminal GST; dsDNA, one strand shown
# T2 sequence: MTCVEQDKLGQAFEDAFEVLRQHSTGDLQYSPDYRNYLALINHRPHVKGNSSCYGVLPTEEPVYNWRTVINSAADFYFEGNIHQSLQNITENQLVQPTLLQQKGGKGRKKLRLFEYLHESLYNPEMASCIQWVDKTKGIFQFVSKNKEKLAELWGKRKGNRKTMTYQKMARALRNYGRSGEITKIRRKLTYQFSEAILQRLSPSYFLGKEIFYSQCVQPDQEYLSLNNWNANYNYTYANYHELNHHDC
# Method in brief: as §1
# ELF4 = ELF4 (Homo sapiens, UniProt Q99607 1-663); conditions: protein: recombinant; tags: N-terminal GST; dsDNA, one strand shown
# Method in brief: as §1
# ELK4 = molecular target: T3, ELK4 (Homo sapiens, UniProt P28324-2 1-405); conditions: protein: recombinant; tags: N-terminal GST; dsDNA, one strand shown
# T3 sequence: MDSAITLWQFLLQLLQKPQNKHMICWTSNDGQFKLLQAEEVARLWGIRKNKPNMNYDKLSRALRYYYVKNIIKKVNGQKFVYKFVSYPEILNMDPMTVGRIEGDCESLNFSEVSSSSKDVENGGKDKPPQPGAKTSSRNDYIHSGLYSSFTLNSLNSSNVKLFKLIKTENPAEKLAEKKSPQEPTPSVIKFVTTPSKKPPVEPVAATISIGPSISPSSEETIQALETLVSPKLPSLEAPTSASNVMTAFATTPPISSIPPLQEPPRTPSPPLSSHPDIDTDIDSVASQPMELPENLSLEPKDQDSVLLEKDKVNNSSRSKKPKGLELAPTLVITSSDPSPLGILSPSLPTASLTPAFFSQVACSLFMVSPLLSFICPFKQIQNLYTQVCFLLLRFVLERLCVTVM
# Method in brief: as §1
# ETV2 = molecular target: T4, ETV2 (Homo sapiens, UniProt O00321 1-342); conditions: protein: recombinant; tags: N-terminal GST; dsDNA, one strand shown
# T4 sequence: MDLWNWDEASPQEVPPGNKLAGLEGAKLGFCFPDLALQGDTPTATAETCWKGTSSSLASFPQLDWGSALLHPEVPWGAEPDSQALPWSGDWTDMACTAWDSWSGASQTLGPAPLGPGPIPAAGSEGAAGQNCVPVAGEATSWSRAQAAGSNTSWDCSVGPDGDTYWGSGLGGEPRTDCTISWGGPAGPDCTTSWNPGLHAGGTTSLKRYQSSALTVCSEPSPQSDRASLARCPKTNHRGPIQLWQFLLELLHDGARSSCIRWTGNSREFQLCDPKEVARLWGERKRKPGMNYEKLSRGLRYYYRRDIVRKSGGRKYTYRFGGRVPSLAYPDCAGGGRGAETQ
# Method in brief: as §1
# ELF3 = molecular target: T5, ELF3 (Homo sapiens, UniProt P78545 1-371); conditions: protein: recombinant; tags: N-terminal GST; dsDNA, one strand shown
# T5 sequence: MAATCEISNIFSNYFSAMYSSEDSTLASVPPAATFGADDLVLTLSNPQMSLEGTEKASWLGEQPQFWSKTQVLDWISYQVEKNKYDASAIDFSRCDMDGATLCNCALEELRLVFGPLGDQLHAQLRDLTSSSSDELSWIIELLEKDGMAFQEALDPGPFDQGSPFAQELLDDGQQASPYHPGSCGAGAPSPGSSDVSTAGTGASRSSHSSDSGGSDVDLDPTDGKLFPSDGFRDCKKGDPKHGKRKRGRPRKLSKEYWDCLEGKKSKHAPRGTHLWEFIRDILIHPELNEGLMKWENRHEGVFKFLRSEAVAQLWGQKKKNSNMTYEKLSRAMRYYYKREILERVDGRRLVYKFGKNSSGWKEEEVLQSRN
# Method in brief: as §1
# CRX = CRX (Homo sapiens, UniProt O43186 1-299); conditions: protein: recombinant; tags: N-terminal GST; dsDNA, one strand shown
# Method in brief: as §1
# ETV1 = ETV1 (Homo sapiens, UniProt P50549 1-477); conditions: protein: recombinant; tags: N-terminal GST; dsDNA, one strand shown
# Method in brief: as §1
# ERF = molecular target: T6, ERF (Homo sapiens, UniProt P50548 1-548); conditions: protein: recombinant; tags: N-terminal GST; dsDNA, one strand shown
# T6 sequence: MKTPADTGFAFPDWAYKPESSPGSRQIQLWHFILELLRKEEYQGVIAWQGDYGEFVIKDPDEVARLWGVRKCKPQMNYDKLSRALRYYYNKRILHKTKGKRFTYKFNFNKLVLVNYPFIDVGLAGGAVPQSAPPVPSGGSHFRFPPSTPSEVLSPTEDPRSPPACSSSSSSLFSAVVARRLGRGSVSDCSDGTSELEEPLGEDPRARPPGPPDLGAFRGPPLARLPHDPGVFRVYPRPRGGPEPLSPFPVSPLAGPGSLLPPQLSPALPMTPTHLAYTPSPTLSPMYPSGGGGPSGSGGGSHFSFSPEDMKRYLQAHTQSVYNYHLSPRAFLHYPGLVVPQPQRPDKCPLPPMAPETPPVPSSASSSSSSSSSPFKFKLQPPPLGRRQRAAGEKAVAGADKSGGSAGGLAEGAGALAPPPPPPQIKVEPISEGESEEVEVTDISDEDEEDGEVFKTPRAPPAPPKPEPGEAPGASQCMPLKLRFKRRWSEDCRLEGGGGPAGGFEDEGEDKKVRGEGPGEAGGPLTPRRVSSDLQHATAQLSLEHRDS
# Method in brief: as §1
# ETV3L = molecular target: T7, ETV3L (Homo sapiens, UniProt Q6ZN32 1-361); conditions: protein: recombinant; tags: N-terminal GST; dsDNA, one strand shown
# T7 sequence: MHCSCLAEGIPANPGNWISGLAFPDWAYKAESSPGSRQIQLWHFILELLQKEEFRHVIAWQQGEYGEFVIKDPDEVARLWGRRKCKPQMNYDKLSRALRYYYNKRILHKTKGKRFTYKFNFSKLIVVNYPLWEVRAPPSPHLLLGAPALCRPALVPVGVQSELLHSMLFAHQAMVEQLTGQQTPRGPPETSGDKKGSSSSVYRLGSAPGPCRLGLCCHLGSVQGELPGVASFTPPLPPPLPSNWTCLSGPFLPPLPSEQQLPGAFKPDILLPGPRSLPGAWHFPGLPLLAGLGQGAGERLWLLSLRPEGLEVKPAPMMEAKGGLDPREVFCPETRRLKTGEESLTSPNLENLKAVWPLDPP
# Method in brief: as §1
# ETS2 = molecular target: T8, ETS2 (Homo sapiens, UniProt P15036 1-469); conditions: protein: recombinant; tags: N-terminal GST; dsDNA, one strand shown
# T8 sequence: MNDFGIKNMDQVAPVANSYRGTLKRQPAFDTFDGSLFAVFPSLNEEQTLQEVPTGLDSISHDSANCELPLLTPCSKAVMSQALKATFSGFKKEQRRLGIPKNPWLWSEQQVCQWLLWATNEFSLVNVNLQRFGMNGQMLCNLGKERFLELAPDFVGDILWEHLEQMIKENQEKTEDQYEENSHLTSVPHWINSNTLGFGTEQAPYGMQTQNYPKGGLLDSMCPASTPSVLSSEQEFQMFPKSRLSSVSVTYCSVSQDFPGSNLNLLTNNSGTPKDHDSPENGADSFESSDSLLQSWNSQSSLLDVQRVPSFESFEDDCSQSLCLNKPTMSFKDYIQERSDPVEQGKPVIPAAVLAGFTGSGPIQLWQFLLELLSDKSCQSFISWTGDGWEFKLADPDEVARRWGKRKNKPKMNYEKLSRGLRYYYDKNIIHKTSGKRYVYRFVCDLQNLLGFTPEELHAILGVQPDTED
# Method in brief: as §1
# SPDEF = molecular target: T9, SPDEF (Homo sapiens, UniProt O95238 1-335); conditions: protein: recombinant; tags: N-terminal GST; dsDNA, one strand shown
# T9 sequence: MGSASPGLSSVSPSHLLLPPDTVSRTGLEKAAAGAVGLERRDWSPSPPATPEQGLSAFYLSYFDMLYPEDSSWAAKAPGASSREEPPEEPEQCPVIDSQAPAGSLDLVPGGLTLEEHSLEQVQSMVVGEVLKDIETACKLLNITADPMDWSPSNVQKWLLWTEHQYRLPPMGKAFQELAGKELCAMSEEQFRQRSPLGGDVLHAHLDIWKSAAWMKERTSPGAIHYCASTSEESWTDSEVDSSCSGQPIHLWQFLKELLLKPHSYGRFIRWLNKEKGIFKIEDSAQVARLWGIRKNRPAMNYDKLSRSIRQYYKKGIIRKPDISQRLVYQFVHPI
# Method in brief: as §1
# ETV7 = molecular target: T10, ETV7 (Homo sapiens, UniProt Q9Y603 1-341); conditions: protein: recombinant; tags: N-terminal GST; dsDNA, one strand shown
# T10 sequence: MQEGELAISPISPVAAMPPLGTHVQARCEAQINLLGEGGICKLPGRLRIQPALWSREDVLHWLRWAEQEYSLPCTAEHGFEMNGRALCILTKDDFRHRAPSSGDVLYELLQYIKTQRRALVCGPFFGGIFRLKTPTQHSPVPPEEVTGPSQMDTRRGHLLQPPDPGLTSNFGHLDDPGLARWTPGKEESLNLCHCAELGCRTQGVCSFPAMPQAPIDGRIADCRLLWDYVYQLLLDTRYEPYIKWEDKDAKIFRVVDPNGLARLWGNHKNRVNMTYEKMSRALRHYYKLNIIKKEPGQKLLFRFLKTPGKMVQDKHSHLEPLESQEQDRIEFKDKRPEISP
# Method in brief: as §1
# ELF5 = molecular target: T11, ELF5 (Homo sapiens, UniProt Q9UKW6-2 1-255); conditions: protein: recombinant; tags: N-terminal GST; dsDNA, one strand shown
# T11 sequence: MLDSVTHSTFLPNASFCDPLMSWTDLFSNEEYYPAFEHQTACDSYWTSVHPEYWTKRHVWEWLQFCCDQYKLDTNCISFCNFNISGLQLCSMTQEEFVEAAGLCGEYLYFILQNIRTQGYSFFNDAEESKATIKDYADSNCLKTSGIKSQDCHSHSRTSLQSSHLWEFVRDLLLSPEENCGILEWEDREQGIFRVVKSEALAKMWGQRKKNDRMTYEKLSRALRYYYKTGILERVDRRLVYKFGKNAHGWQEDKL
# Method in brief: as §1
# ETV3 = molecular target: T12, ETV3 (Homo sapiens, UniProt P41162-2 1-143); conditions: protein: recombinant; tags: N-terminal GST; dsDNA, one strand shown
# T12 sequence: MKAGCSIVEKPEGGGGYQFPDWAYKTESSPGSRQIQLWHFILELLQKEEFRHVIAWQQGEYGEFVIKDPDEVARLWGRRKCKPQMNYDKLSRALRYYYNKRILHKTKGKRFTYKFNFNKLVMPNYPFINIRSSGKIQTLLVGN
# Method in brief: as §1
# ETV6 = ETV6 (Homo sapiens, UniProt P41212 1-452); conditions: protein: recombinant; tags: N-terminal GST; dsDNA, one strand shown
# Method in brief: as §1
# HSF1, sequence (Q00613 whole entry): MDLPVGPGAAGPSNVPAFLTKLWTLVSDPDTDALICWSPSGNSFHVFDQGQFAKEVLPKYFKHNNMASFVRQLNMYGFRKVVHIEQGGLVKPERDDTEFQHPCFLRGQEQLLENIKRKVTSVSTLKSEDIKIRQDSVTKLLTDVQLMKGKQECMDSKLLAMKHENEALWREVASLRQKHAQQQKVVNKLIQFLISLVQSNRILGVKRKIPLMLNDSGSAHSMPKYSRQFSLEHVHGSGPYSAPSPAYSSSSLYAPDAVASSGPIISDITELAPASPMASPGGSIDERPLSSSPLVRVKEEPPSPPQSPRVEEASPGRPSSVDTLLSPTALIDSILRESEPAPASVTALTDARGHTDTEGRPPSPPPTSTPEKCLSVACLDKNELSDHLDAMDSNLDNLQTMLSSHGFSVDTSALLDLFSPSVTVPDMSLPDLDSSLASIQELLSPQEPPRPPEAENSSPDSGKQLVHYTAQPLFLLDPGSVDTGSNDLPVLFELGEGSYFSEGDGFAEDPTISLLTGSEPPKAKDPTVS
# ELF4, sequence (Q99607 whole entry): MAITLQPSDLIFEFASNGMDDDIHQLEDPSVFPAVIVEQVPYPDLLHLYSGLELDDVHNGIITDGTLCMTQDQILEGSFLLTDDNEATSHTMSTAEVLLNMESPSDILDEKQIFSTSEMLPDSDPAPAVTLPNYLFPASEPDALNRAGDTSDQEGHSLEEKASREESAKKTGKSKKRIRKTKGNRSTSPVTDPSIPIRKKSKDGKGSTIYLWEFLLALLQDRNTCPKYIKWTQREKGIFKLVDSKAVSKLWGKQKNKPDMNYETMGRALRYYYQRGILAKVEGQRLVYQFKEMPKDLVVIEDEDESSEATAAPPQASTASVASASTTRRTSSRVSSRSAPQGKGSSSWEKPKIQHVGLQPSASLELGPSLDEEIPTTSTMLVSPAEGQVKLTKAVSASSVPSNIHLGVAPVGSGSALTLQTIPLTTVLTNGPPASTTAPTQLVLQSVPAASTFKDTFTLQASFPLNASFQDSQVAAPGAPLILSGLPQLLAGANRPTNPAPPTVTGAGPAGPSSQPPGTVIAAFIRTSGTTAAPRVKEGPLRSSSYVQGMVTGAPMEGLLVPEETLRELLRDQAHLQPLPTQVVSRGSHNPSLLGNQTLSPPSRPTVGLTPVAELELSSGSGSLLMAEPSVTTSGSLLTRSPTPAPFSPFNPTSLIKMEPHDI
# ETV1, sequence (P50549 whole entry): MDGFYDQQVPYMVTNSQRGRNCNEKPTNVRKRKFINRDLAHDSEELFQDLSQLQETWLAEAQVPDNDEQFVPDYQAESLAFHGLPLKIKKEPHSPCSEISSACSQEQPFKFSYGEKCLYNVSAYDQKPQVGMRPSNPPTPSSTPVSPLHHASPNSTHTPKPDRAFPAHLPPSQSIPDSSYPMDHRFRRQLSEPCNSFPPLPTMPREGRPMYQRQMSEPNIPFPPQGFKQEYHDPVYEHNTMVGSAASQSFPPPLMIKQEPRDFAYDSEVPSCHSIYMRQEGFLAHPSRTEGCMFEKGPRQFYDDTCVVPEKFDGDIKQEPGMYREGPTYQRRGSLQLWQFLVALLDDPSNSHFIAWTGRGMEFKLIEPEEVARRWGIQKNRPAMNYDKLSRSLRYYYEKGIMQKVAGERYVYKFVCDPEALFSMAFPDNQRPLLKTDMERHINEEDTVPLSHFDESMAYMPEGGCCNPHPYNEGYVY
# CRX, sequence (O43186 whole entry): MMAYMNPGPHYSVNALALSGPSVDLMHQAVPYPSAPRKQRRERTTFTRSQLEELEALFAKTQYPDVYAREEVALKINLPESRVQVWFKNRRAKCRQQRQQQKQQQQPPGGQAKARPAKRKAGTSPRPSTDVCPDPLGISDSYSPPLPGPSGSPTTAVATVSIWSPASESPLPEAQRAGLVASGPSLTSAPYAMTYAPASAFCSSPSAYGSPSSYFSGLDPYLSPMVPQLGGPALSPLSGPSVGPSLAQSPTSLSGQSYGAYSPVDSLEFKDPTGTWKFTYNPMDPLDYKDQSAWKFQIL
# ETV5, sequence (P41161 whole entry): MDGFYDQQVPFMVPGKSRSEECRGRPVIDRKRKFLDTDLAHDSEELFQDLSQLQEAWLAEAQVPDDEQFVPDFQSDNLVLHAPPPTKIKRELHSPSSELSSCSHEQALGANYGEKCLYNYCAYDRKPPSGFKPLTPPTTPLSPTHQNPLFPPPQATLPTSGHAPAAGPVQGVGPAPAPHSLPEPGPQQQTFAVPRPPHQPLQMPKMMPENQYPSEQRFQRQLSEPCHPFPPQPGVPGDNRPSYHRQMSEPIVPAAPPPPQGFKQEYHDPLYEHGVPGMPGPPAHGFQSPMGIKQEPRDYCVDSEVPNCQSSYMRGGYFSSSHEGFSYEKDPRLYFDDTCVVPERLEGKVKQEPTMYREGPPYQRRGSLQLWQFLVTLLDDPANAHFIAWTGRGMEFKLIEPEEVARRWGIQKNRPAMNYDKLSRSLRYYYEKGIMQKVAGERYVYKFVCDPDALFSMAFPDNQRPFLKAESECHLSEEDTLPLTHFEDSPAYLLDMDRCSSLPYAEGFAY
# ETV6, sequence (P41212 whole entry): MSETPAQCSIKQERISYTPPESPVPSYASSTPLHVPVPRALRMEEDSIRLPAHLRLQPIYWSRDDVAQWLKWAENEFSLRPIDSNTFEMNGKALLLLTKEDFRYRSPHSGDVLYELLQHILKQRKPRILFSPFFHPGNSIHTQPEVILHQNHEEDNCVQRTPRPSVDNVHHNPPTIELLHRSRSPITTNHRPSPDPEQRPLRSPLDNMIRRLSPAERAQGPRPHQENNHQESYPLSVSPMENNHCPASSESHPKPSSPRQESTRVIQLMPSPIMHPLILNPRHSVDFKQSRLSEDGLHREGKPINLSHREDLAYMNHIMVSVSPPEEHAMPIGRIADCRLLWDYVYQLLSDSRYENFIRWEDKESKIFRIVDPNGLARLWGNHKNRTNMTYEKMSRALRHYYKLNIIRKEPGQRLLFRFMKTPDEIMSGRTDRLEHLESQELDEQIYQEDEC
sequence,measurement,setting,value
CTTTGA,binding signal,FEV,"1.14 fold enrichment (6-mer frequency, TF over GST control)"
same,binding signal,ETV5,"1.18 fold enrichment (6-mer frequency, TF over GST control)"
same,binding signal,HSF1,"1.21 fold enrichment (6-mer frequency, TF over GST control)"
same,binding signal,SPIC,"1.4 fold enrichment (6-mer frequency, TF over GST control)"
same,binding signal,ELF4,"1.24 fold enrichment (6-mer frequency, TF over GST control)"
same,binding signal,ELK4,"1.41 fold enrichment (6-mer frequency, TF over GST control)"
same,binding signal,ETV2,"1.27 fold enrichment (6-mer frequency, TF over GST control)"
same,binding signal,ELF3,"1.16 fold enrichment (6-mer frequency, TF over GST control)"
same,binding signal,CRX,"1.23 fold enrichment (6-mer frequency, TF over GST control)"
same,binding signal,ETV1,"1.21 fold enrichment (6-mer frequency, TF over GST control)"
same,binding signal,ERF,"1.18 fold enrichment (6-mer frequency, TF over GST control)"
same,binding signal,ETV3L,"1.11 fold enrichment (6-mer frequency, TF over GST control)"
same,binding signal,ETS2,"1.15 fold enrichment (6-mer frequency, TF over GST control)"
same,binding signal,SPDEF,"1.1 fold enrichment (6-mer frequency, TF over GST control)"
same,binding signal,ETV7,"1.34 fold enrichment (6-mer frequency, TF over GST control)"
same,binding signal,ELF5,"1.16 fold enrichment (6-mer frequency, TF over GST control)"
same,binding signal,ETV3,"1.35 fold enrichment (6-mer frequency, TF over GST control)"
same,binding signal,ETV6,"1.25 fold enrichment (6-mer frequency, TF over GST control)"
